# HIV RNase H inh-1 – inhibitors of HIV-1 reverse transcriptase RNase H. inhibition, % at 10 µM. actives 1.9% (n = 65,000). P04585. RT-RNase H RNA/DNA duplex cleavage, fluorescence. AID 565; in the data active = inhibition above about 50%
# HIV RNase H inh-2 – confirmation of HIV-1 reverse transcriptase RNase H inhibitors; shares compounds with HIV RNase H inh-1; Recombinant RT RNase H, fluorescent RNA/DNA duplex cleavage; inhibition, % at 10 µM; actives 39% (n = 1,000); AID 651; in the data active = inhibition above about 48%; inconclusive = no clear call, values can overlap the other calls
# * hit, by the source's call; ? = inconclusive. Shown is part of a subset that was picked to be rich in hits.
SMILES,HIV RNase H inh-1,others
O=c1c2[nH]c3ccccc3c2ncn1CCN1CCOCC1,1,
O=C(Nc1ccccc1)c1ccc2nc(-c3ccco3)c(-c3ccco3)nc2c1,100*,HIV RNase H inh-2=28
COc1cccc(/C(O)=C2/C(=O)C(=O)N(CCCN(C)C)C2c2cccc(Cl)c2)c1 (configuration not stated),-7,
Nc1c(S(=O)(=O)c2cccc(Cl)c2)c2nc3ccccc3nc2n1/N=C/c1ccc(O)c(O)c1,92*,HIV RNase H inh-2=58*
Cn1c(=O)c2c(SCc3cccc(C(F)(F)F)c3)nc(-c3ccco3)nc2n(C)c1=O,37,
CSc1nc(SCC(=O)NCc2ccco2)c2c3c(sc2n1)CN(C)CC3,10,
Clc1ccccc1-c1nn2c(-c3ccncc3)nnc2s1,87*,HIV RNase H inh-2=57*
O=C(CSc1nc2ccccc2o1)Nc1ccc(N2CCOCC2)cc1,-3,
CCn1c(SCC(N)=O)nnc1-c1ccc(S(=O)(=O)N2CCN(C)CC2)cc1,3,
Cc1cc(O)ccc1Nc1nc2ccccc2nc1Nc1ccc(O)cc1C,46,
Cn1c(SCC(=O)Nc2nccs2)nnc1-c1ccncc1,8,
N#CCCSc1ccccc1NC(=O)c1ccc(S(=O)(=O)N2CCCC2)cc1,-3,
Cc1ccc(C2C(C#N)=C(N)Oc3cc4c(cc32)OCO4)cc1 (configuration not stated),-18,
O=C(c1cccnc1Nc1ccc2c(c1)CCC2)N1CCOCC1,84*,HIV RNase H inh-2=9
Cc1ccc(-c2c3c(=O)n(C)c(=O)n(C)c3c3c(C)cc(C)nn23)cc1,-26,
CCOc1cc(N2CCOCC2)c(OCC)cc1NC(=O)c1ccc(=O)n(Cc2ccccc2)n1,11,
Cc1ccc(SCCC(=O)NCC2CCCO2)cc1 (configuration not stated),0,
c1ccc(-n2ncc3c2ncn2nc(-c4ccco4)nc32)cc1,60*,HIV RNase H inh-2=68*
COc1cc2nc(CN3CCN(c4ncc(C(F)(F)F)cc4Cl)CC3)[nH]c(=O)c2cc1OC,0,
COc1cc(C(c2sc3nc(C)nn3c2O)N2CCc3ccccc3C2)cc(OC)c1OC (configuration not stated),24,
CC(C)(C)c1ccc(-c2cc(N)n[nH]2)cc1,-8,
O=C(O)c1ccc(Cl)c2c1C1C=CCC1C(c1ccccn1)N2 (configuration not stated),83*,HIV RNase H inh-2=-2
CC(=O)c1c(C)oc(C)c1CSCc1ccc(C(=O)O)o1,41,
COCCOC(=O)c1c(C)nc(SCC(=O)Nc2ccc(C)cc2)c(C#N)c1-c1ccco1,0,
CC1CN(c2nc3c(c(=O)[nH]c(=O)n3C)n2Cc2ccccc2F)CC(C)O1 (configuration not stated),7,
SMILES,HIV RNase H inh-1,others
O=C(CSc1ncn[nH]1)Nc1ccccc1C(=O)O,-7,
COc1ccc(-n2c(Cc3cccn3C)nnc2SCC(=O)Nc2ccc(C(C)=O)cc2)cc1,-52,
O=C1N=C(N2CCOCC2)S/C1=C1\C(=O)N(Cc2ccccc2)c2ccc(Br)cc21,12,
CCCCN1C(=O)/C(=C2\SC(N3CCCCC3)=NC2=O)c2ccccc21,86*,HIV RNase H inh-2=25
COc1ccc(CCNC(=O)c2cc(-c3cc(C)c(C)cc3O)n[nH]2)cc1OC,7,
CN1CCN(C2=C(Cl)C(=O)N(c3ccc(Cl)cc3)C2=O)CC1,82*,HIV RNase H inh-2=40
O=C(Nc1ccc(-c2cn3ccsc3n2)cc1)c1ccc(F)c(S(=O)(=O)N2CCOCC2)c1,5,
CC(=O)c1cccc(NC(=O)c2cc3nc(C)cc(C)n3n2)c1,-8,
CCC1CCCCN1S(=O)(=O)c1ccc2c(c1)CCN2C(=O)C1CCC1 (configuration not stated),-7,
Cc1nc2nc(C)c(CCC(=O)Nc3ccc4c(c3)OCO4)c(C)n2n1,-11,
CN(C)CCCN1C(=O)C(O)=C(C(=O)c2cc3ccccc3o2)C1c1ccccc1 (configuration not stated),-3,
N#CC1=C(N)SC(N)=C(C#N)C1C1CC=CCC1 (configuration not stated),2,
CCC1CCCCN1S(=O)(=O)c1ccc(S(=O)(=O)N2CCN(S(=O)(=O)CC)CC2)cc1 (configuration not stated),51*,HIV RNase H inh-2=57*
CNC(=O)c1cc2c(=O)n3cccc(C)c3nc2n(C(C)C)c1=N,-34,
CC(=O)Nc1nnc(-c2ccc3c(c2)CCCC3)o1,-63,
CCN(CC)C1=CC(=O)OC12CCCCC2,55*,HIV RNase H inh-2=65*
O=C(NCc1ccc2c(c1)OCO2)c1ccc(C2SCC(=O)N2Cc2ccco2)cc1 (configuration not stated),10,
CCn1c(=O)c2cc(C(=O)N3CCN(C(=O)c4ccco4)CC3)sc2c2ccccc21,-4,
CCc1ccc(NC(=O)c2ccc3c(c2)C(=O)N(Cc2ccco2)C3=O)cc1,43,
COc1ccc(C)cc1S(=O)(=O)N(CC(N)=O)Cc1ccccc1,-4,
CS(=O)(=O)N1CCN(C2CCN(Cc3ccccc3)CC2)CC1,-14,
CCOC(=O)Cc1csc(-n2sc3ccccc3c2=O)n1,97*,HIV RNase H inh-2=67*
O=C(NCc1ccc2c(c1)OCO2)C1CCCN(S(=O)(=O)c2cccnc2)C1 (configuration not stated),-2,
CC(C)Cc1[nH]c(=O)c(C#N)c2c1CCCC2,-11,
O=C1C=C(NCc2ccccc2)C2(CCCCC2)O1,-5,
SMILES,HIV RNase H inh-1,others
Cc1cc(NC(=O)CSc2nc(-c3ccc(F)cc3)cs2)no1,-2,
Cc1ccc(CSc2nc3c(c(=O)[nH]2)CCC3)cc1,-26,
COc1ccc(-c2noc(CCC(=O)N3CCN(c4cc(C)ccc4C)CC3)n2)cc1,2,
O=C(CCc1ccccc1)Nc1nc2ccc(S(=O)(=O)N3CCOCC3)cc2s1,64*,
NC(=O)c1sc2nc(N3CCCCC3)c3c(c2c1N)CCCC3,-35,
COc1ccccc1-n1c(=O)oc2ccc(Cl)cc2c1=O,-7,
CSc1ccc(C2Nc3ccccc3-c3cc(C)nn32)cc1 (configuration not stated),71*,HIV RNase H inh-2=-6
Nc1ccc(-c2nc3ccc(N)cc3o2)cc1,-12,
Cc1cccc(-n2ccnc2SCC(=O)Nc2nccs2)c1C,-41,
O=C1CCCN1CCC1CCN(C2CC(=O)N(c3ccc(Cl)cc3)C2=O)CC1 (configuration not stated),18,
O=C1NCCCC2c3cc(O)c4ccccc4c3OC12N1CCCCC1 (configuration not stated),52*,HIV RNase H inh-2=15
O=C(CCN1C(=O)COc2ccccc21)NCc1cccs1,-3,
COc1ccc(CN2CC(C(=O)NCc3cccc(OC)c3)CC2=O)cc1 (configuration not stated),-5,
c1cc(Nc2ncnc3sccc23)cc(-c2nnc3n2CCCCC3)c1,4,
CCn1c(N)c(C(N)=O)sc1=S,70*,HIV RNase H inh-2=-2
CCc1ccc(NS(=O)(=O)c2cccs2)cc1,-10,
CCn1c2ccccc2c2nnc(SCC(=O)NC(CC(C)C)C(=O)OC)nc21 (configuration not stated),5,
CCSc1nc2cc(C(=O)OC)ccc2c(=O)n1CC,-31,
COc1ccc(-c2c(C)oc3cc(O)cc(O)c3c2=O)cc1OC,-15,
O=C(CSc1nnc(Nc2ccccc2F)s1)NCc1ccco1,33,
CC(=O)Nc1ccc(Cl)cc1C(=O)O,-3,
COc1ccc(-c2cn3c4c(sc3n2)CCCC4)cc1,-20,
COc1ccc(-c2nc(CS(=O)(=O)CC(=O)NCCc3cc(OC)ccc3OC)c(C)o2)cc1,-7,
Cc1nonc1OCCNC(=O)C12CC3CC(CC(C3)C1)C2,2,
COC(=O)C1CCN(C(=O)C2CCCCC2)CC1,-5,
O=C(COc1cc(Cl)ccc1Cl)Nc1nnc(CC(=O)N2CCOCC2)s1,80*,HIV RNase H inh-2=11
C=CCn1c(SCC(=O)Nc2ccc3c(c2)OCO3)nc2ccccc2c1=O,-6,

# Assay outcomes as filed in PubChem BioAssay.
